Assay outcomes from PubChem.
Rows were chosen to be rich in hits. Some 2.4% of all compounds tested hit in one or more screens of this group.
D2 PAM-1: Beta-Arrestin HTS for Positive Allosteric Modulators of the Human D2 Dopamine Receptor: Potentiators | D(2) dopamine receptor (Homo sapiens), P14416 | DiscoveRx D2 beta-arrestin cells, luminescence, 90 min; 100% = 57 uM dopamine signal | potentiation, % (concentration not given with the values) | 360,000 tested, 0.23% active | AID 624464, 2012; in the data active = potentiation above about 50%; inconclusive = mostly about 30% to 49%
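PathHunter D2 cells, attached overnight at 37 deg C, received compound in DMSO plus dopamine at EC20 (50 nM final) for 90 min at 37 deg C. Beta-arrestin recruitment was read as luminescence after 1 h with detection reagent at ambient temperature.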
D2 PAM-2: HTS Assay for Positive Allosteric Modulators of the Human D2 Dopamine Receptor: Primary Screen for Potentiators; potentiation, % at 10 µM; D(2) dopamine receptor (Homo sapiens), P14416; AID 485347, 2010; 340,000 tested, 0.34% active; HEK293 T-REx D2, calcium flux, EC20 dopamine potentiation;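 active = potentiation over 3 SD above the plate norm, cut at about 30% in these data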; also: 0% is about no effect
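Primary screen. Calcium kinetics in induced HEK293 T-REx D2 cells: compound pre-addition 180 s, EC20 dopamine, 180 s more.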
D2 antag: HTS Assay for Allosteric Antagonists of the Human D2 Dopamine Receptor: Primary Screen for Antagonists; inhibition, % at 10 µM; D(2) dopamine receptor (Homo sapiens), P14416; 340,000 tested, 2% active; HEK293 TREx D2 cells, calcium flux, dopamine EC80; in the data active = inhibition above about 30%; inactive = below that, where a call was filed; also: 0% is about no effect
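Tetracycline-induced HEK293 T-REx cells expressing D2 force-coupled to calcium signalling were dye-loaded, exposed to compound for 180 s, then challenged with an EC80 of dopamine; calcium flux was followed kinetically for a further 180 s.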
D2 ag-1: Beta-Arrestin HTS for Positive Allosteric Modulators of the Human D2 Dopamine Receptor: Agonists; activation, % (test concentration not listed); 360,000 tested, 0.084% active; D(2) dopamine receptor (Homo sapiens), P14416; DiscoveRx PathHunter D2 beta-arrestin, luminescence, 90 min; 100% = 57 uM dopamine signal; in the data active = activation above about 40%; inconclusive = between about 15% and that limit
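Agonist mode: compounds alone added to overnight-plated D2 PathHunter cells for 90 min at 37 C, with 57 uM final dopamine (EC100) defining full response. Beta-arrestin recruitment detected by chemiluminescent reagent, read after 1 h at ambient temperature.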
D2 ag-2: HTS Assay for Allosteric Agonists of the Human D2 Dopamine Receptor: Primary Screen for Agonists. 340,000 tested, 0.53% active. AID 485358, 2010. D(2) dopamine receptor (Homo sapiens), P14416. activation, % at 2 µM. HEK293 T-REx D2 cells, calcium flux agonist mode;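 active = activation over 3 SD above normal in the single-dose calcium agonist read, cut at about 30% in these data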; also: 0% is about no effect
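HEK293 Trex D2 cells, tetracycline-induced, o/n 30 C 5% CO2; no-wash Ca dye, RT 30–90 min; 10-cycle baseline, 23 nl cpd added, kinetic Ca read 180 s; agonist hits = positive Ca response.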
D3 ag: qHTS of D3 Dopamine Receptor Agonist: D3 Dopamine Receptor B-arrestin Agonist Confirmatory Assay | shares compounds with D2 ag-2 | DiscoveRx D3 beta-arrestin cells, luminescence, 90 min | Potency, µM (series often up to 76.9 µM), without a hit: top-dose activation, actives largely listed as activators | 2,300 tested, 4% active | AID 720506, 2013;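 also: potency is read from the fitted curve at half-maximal effect; 100% = dopamine control response; nearly all actives have a fitted effect of over 70% in size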
Target sequence (P35462 whole entry, looked up): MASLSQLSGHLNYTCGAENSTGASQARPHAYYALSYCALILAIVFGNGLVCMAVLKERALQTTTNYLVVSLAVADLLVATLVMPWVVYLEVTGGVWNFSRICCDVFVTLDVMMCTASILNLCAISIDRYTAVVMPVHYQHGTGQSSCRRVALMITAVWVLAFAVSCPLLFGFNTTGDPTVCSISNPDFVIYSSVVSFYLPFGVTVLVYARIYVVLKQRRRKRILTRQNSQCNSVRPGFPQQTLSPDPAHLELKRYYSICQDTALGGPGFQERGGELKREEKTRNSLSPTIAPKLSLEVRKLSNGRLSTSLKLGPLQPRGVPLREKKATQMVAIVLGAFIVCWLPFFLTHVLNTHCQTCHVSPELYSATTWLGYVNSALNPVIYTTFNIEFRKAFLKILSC
D2 ag-3: qHTS of D3 Dopamine Receptor Agonist: D2 Dopamine Receptor B-arrestin Agonist Counterscreen. shares compounds with D2 ag-2. DiscoveRx PathHunter D2 beta-arrestin, luminescence, 90 min; response scale: percent relative to full dopamine signal. Potency, µM (top dose mostly 76.9 µM), for the others: top-dose activation, actives largely listed as activators. 2,300 tested, 5.9% active; also: potency is read from the fitted curve at half-maximal effect; % of control where 0% means no effect; nearly all actives have a fitted effect of over 70% in size
* = called active by the depositor; ? = inconclusive; . = not tested or not shown; ! = not confirmed by another sample. Unless noted, calls follow the shape of the dose curve; as a rule, active = well fitted activation curve with a large enough effect; inconclusive = small, poorly fitted or top-dose-only effect; inactive = flat fitted curve, though single readings scatter.

SMILES	D2 PAM-1	D2 PAM-2	D2 antag	D2 ag-1	D2 ag-2	D3 ag	D2 ag-3
CN1CCCC(C(=O)c2ccccc2)C1 (stereo not drawn)	-3	-14	30*	0	42*	15%	11%
COC(=O)C1=C(c2ccc(-c3ccccc3)c(F)c2)C[C@@H]2CC[C@H]1N2C(=O)N1CCCCC1	-17	-4	-5	-1	1	-9%	11%
C1=C(c2ccccc2)CCNC1	-9	-29	43*	-2	40*	-9%	1%
NCCCN1CCN(c2ccccc2)CC1	15	8	95*	?	-1	14%	16%
CC(=O)N1CCC(N2CCCC(C(=O)c3cccc(Cl)c3)C2)CC1 (stereo not drawn)	55*	-12	78*	58*	84*	?	?
COc1ccc(OC)c(CCNCc2c(C(=O)O)c(C)n(Cc3ccc(F)cc3Cl)c2C)c1	.	-3	.	.	0	.	.
O=C1NC(=S)N(c2ccc(Cl)cc2)C(=O)/C1=C/N1CCN(C(=O)c2ccco2)CC1	-13	-9	5	1	26	-6%	3%
O=[N+]([O-])c1ccc(NCc2ccc(Cl)cc2)c2ccncc12	-1	-3	12	5	0	.	.
Cc1ccc(-n2c(=O)[nH]c3ccc(Br)cc3c2=O)cc1	.	-5	.	.	0	.	.
CCn1cc(C(=O)NCc2ccccc2)c2ccccc21	-20	-32	5	-6	1	.	.
O=[N+]([O-])c1ccc(CN2CC=C(c3ccccc3)CC2)cc1	-21	-50	89*	-1	78*	5%	10%
Cc1ccc(Cn2cccc(C(=O)Nc3ccc(C)c(Cl)c3)c2=O)cc1	.	12	.	.	-2	.	.
CC(=O)OC1(c2ccccc2)CCN(C2CCCCC2)CC1C (stereo not drawn)	-3	-20	53*	8	67*	12%	18%
CCCN1CCO[C@@H]2c3cc(O)ccc3OC[C@H]21	97*	-13	72*	83*	68*	0.045µM*	0.071µM*
N#CC1=C(N)Oc2c(c(=O)oc3ccccc23)C1c1ccncc1 (stereo not drawn)	-7	-8	-11	0	0	.	.
CC(C)N1CC=C(c2c[nH]c3ccccc23)CC1	-39	.	.	-1	.	.	.
Cc1cc(-n2c(/C=C/c3ccc(Br)s3)nc3ccccc3c2=O)ccc1Br	.	-13	.	.	.	.	.
CN1CCN(Cc2nc3ccccc3n2C)CC1	4	3	-3	-3	2	.	.
COc1ccccc1N1CCN(Cc2cc(C)c(C)cc2O)CC1	-19	.	.	-5	.	.	.
CNC(=S)NC1CC2CCCC(C1)N2CC(C)C (stereo not drawn)	-15	.	.	0	.	.	.
CCOC(=O)C(O)(c1ccc(NC(=S)NC(=O)c2ccc(Cl)cc2Cl)c(C)c1)C(F)(F)F (stereo not drawn)	-14	18	5	-3	27	10%	-1%
COC(=O)C1=C(c2ccccc2OCc2ccccc2)C[C@@H]2CC[C@H]1N2C(=O)NCc1ccc(OC)c(OC)c1	-1	6	8	-2	0	-1%	-1%
CCN(CC)c1ccc(/C=C2\C(=O)NC(=S)N(C)C2=O)o1	-3	4	10	2	33*	-28%	-10%
Cc1oc(-c2ccc(Cl)cc2)nc1CN1C(=O)CN=C(c2ccccc2)c2cc(Cl)ccc21	.	-5	.	.	3	.	.
CCOc1ccc2nc(NC(=O)c3cccn(Cc4ccccc4Cl)c3=O)sc2c1	.	-4	.	.	1	.	.
COc1ccccc1N1CCN(Cc2ccccc2)CC1	-67	-19	97*	2	31*	-10%	-2%
CN1C(=O)CC(c2ccccc2)Nc2ccccc21 (stereo not drawn)	1	-1	-5	-3	0	-7%	-4%
NC1CCc2cc(O)c(O)cc2C1 (stereo not drawn)	103*	-28	101*	100*	91*	0.022µM*	0.014µM*
Cc1ccc(-n2c(/C=C/c3cc(Br)cs3)nc3ccccc3c2=O)cc1	.	5	.	.	1	.	.
